# This is a sample that favours compounds with a hit; in the whole collection about 1.3% have one here.
# PERK inh = blocks human PERK kinase; Q9NZJ5; CHO PERK-DD fusion, SEAP luminescence translation reporter; inhibition, % at 5.6 µM; 0.17% of 220,000 active;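 active = inhibition above the mean inhibition of all tested compounds plus 3 SD, set separately per screening campaign, cut at about 2.9% in these data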;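 also: PERK kinase domain activated by AP20187 dimerizer at 100 nM; 0% = DMSO with dimerizer and 100% = rapamycin at 8.4 µM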
# S1P4 agonist = agonists of human S1P4 receptor; AID 1509; O95977; 0.35% of 220,000 active; activation, % at 4.98 µM; S1P4-expressing cell line, agonist reporter assay; in the data active = activation above about 11%;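 also: 0% = DMSO vehicle and 100% = reference agonist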
# S1P4 antag = antagonists of human S1P4 receptor. 0.26% of 220,000 active. AID 1510. S1P4-expressing cells, antagonist mode, reporter read-out. inhibition, % at 4.98 µM. O95977; in the data active = inhibition above about 29%;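 also: 0% = wells stimulated with agonist and 100% = vehicle wells without agonist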
# m-calpain inh = blocks pig calpain II enzyme activity. purified calpain II, fluorogenic peptide substrate, 30 min. inhibition, % at 16 µM. AID 1236. 0.37% of 220,000 active;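 active = inhibition above about 50%, limit read from the data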
# S1P3 antag-1 = blocks the human S1P3 receptor. CHO S1P3 NFAT-BLA reporter, FRET fluorescence, antagonist mode. inhibition, % at 4.98 µM. 0.27% of 170,000 active. AID 485;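 active = inhibition above the plate cutoff, the mean inhibition of test wells on that plate plus 3 SD, cut at about 28% in these data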;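 also: cells challenged with S1P at its EC80 of 0.8 µM; blue over green emission ratio from cleaved BLA substrate after 4 h stimulation; 0% = S1P-stimulated wells and 100% = unstimulated DMSO-only wells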
# Target sequence (Q99500 whole entry, looked up): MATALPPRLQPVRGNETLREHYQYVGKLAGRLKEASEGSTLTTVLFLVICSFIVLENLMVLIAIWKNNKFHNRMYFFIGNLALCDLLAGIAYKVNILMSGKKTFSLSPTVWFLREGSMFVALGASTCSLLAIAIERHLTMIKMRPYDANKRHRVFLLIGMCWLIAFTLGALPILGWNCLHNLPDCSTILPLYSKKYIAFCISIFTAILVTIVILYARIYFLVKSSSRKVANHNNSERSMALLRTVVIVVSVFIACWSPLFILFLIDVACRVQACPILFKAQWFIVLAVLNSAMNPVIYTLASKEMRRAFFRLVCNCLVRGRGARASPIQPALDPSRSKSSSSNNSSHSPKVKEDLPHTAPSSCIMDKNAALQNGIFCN
# S1P3 antag-2 = confirmation of human S1P3 receptor antagonists; shares compounds with S1P3 antag-1; CHO S1P3 NFAT-BLA reporter, FRET, antagonist mode; inhibition, % at 4.98 µM; 30% of 240 active;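 active = inhibition above the hit threshold that was computed for the earlier primary screen, cut at about 30% in these data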;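 also: 0% = S1P-stimulated wells and 100% = unstimulated DMSO-only wells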
# * hit, by the source's call; . = no result given.
SMILES,PERK inh,S1P4 agonist,S1P4 antag,m-calpain inh,S1P3 antag-1,S1P3 antag-2
Cc1ccc(S(=O)(=O)Oc2ccccc2/C=N/N=C(N)N)cc1,-1,-1,-7,27,36*,-7
Cc1ccc2nc(-c3ccccc3O)c(Nc3ccc4c(c3)OCCO4)n2c1,-1,4,-13,-255,5,.
C=CCNCC(=O)N1N=C(c2ccc3ccccc3c2)CC1c1ccc(OC)cc1 (stereo not drawn),0,0,1,13,31*,2
c1ccc(C2=Nn3c(Cn4nnc5ccccc54)nnc3SC2)cc1,1,1,-64,13,2,.
O=C(CCc1ccc(S(=O)(=O)N2CCOCC2)cc1)Nc1ccc2c(c1)OCCO2,-1,0,10,-28,6,.
O=C(NC1CCCC1)c1cc(COc2ccc3ncccc3c2)on1,-1,0,-5,-9,35*,6
O=C(O)CC/C(=N/Nc1ncc(C(F)(F)F)cc1Cl)C(=O)O,0,1,-1,8,-26,.
Cc1ccccc1C(=O)N1CCN(c2ccc(NC(=O)c3ccc4c(c3)OCO4)cc2)CC1,0,1,-4,-29,30*,36*
CCCCCCCCC[n+]1cccc2c3ccccc3ccc21,0,-4,-8,-21,.,.
O=C(CSc1nc(C2CCCCC2)n(-c2ccccc2)n1)NCC(F)(F)F,-1,-1,-11,32,51*,-5
CCOc1cc(/C=N/n2cnnc2)ccc1OS(=O)(=O)c1ccccc1,0,2,-25,63*,-2,.
CN(C(=O)CC1C(=O)NCCN1CC(c1ccccc1)c1ccccc1)C(C1CC1)C1CC1 (stereo not drawn),-2,-1,7,-18,29*,3
CCCCCCCCCn1c2c(c(=N)c3c1CCC3)CCCC2,0,1,-15,58*,55*,41*
CCCCCCCCc1nnc(N)s1,0,0,-15,-9,2,.
Cc1ccccc1Oc1nc(-c2ccccn2)nc2ccccc12,0,0,-10,-11,2,.
CC(=O)Nc1ncc(Cc2cccc(Cl)c2)s1,0,-2,6,14,28*,5
O=C(CSc1nc2ccccc2c(=O)n1CCCO)NCc1ccccc1,0,0,-3,8,-6,.
O=C(c1ccccc1)c1ccc2c(c1)OCCOCCOCCOCCO2,0,1,3,19,29*,-14
C/C(=N/Nc1ccc([N+](=O)[O-])cc1)c1ccc(C)cc1C,0,3,0,15,33*,22
Cc1ccc(C(=O)COC(=O)c2ccc(O)cc2)cc1,0,0,-1,-12,-15,.
O/N=C/c1ccc(-c2cc(Cl)ccc2Cl)o1,0,1,-22,4,-6,.
CCCN1C(=O)/C(=C/c2ccc(N3CCOCC3)cc2)NC1=S,0,-1,11,9,1,.
CCc1nnc(NC(=O)CSc2nc3cc(OC)ccc3cc2C)s1,0,0,-3,-17,3,.
COc1ccc(N2CCN(c3cc(C)c4ccc(O)cc4n3)CC2)cc1,1,0,-10,-92,-21,.
O=S(=O)(c1ccccc1)c1cnn(-c2ccccc2)c1-c1ccc(F)cc1,0,1,-2,-9,.,.
SMILES,PERK inh,S1P4 agonist,S1P4 antag,m-calpain inh,S1P3 antag-1,S1P3 antag-2
Cn1cc(C(=O)Nc2ccc(Cl)cc2)c(C(F)(F)F)n1,1,-1,0,0,-9,.
O=C(CCC1CCCC1)Nc1ccc([N+](=O)[O-])cn1,1,0,0,9,32*,-2
c1ccc(Cc2nnc3n2N=C(c2ccccc2)CS3)cc1,0,1,-6,28,29*,-10
COc1ccc(C(=O)OCc2csc(C)n2)c(O)c1,0,1,3,22,11,.
COCCNC(=S)N/N=C/c1ccc(-c2ccc([N+](=O)[O-])cc2)o1,0,-1,13,-21,31*,32*
C/C(=N/NC(=O)c1cc(-c2ccc(Cl)s2)[nH]n1)c1ccco1,0,1,11,18,32*,-18
C/C(=N\Nc1ccc([N+](=O)[O-])cc1)c1cc2ccccc2o1,-1,0,15,33,54*,55*
CSc1ccc(/C=C/c2cc(=O)c3ccccc3[nH]2)cc1,0,3,-13,-147,30*,1
C/C(=C\c1ccccc1)C(=O)NCCc1ccccc1,0,0,-6,13,-3,.
NNc1ccc2c(C(F)(F)F)cc(C(F)(F)F)nc2n1,0,0,-10,-110,-20,.
CCOc1ccc(-c2nnc(SCC(=O)Nc3cc(C)on3)o2)cc1,1,-2,-31,5,33*,-20
Cc1ccc(-n2nnnc2-c2ccccc2)cc1,1,0,-7,40,-10,.
Cc1cc(S(=O)(=O)NCc2cccs2)ccc1-n1cnnn1,1,9,-17,17,30*,-5
NCCCCCC(=O)N/N=C/c1coc2ccccc2c1=O,1,0,5,-19,0,.
O=S(=O)(CC(O)CS(=O)(=O)c1ccc(Cl)cc1)c1ccccc1 (stereo not drawn),1,3,1,-16,5,.
O=C(N/N=C/c1cn(-c2ccccc2)nc1-c1cc2ccccc2o1)c1c[nH]c2ccccc12,-1,-1,16,-97,31*,13
CC1(C)OC(=O)C(=CNCCc2ccc(O)cc2)C(=O)O1,0,1,-14,13,28*,-19
O=C(O)Cn1nc(-c2ccc(F)cc2)oc1=O,0,1,-13,22,-9,.
CCOC(=O)N1CCC(NC(=O)C(CC(C)C)NC(=O)C2CCCCC2)CC1 (stereo not drawn),1,1,7,0,.,.
COc1ccc(C2=NN(CN3C(=O)C(=O)c4ccccc43)C(c3cccc([N+](=O)[O-])c3)C2)cc1 (stereo not drawn),-2,2,-15,-54,-10,.
Cc1ccc2cc(/C=N/Nc3nc4ccccc4[nH]3)c(Cl)nc2c1,3.4*,2,1,15,46*,8
Nc1ccc2nc3c(=O)n(C4CCCCC4)c(=O)[nH]c3nc2c1,1,-2,26,-8,30*,13
Cc1c(N=C2N=C(NC(=O)Nc3ccc(Cl)cc3)c3ccccc32)c(=O)n(-c2ccccc2)n1C,0,-2,-8,-10,40*,4
CCCCOC(=O)c1[nH]c2c(c1C)C(=O)CC(c1cc(OC)c(OC)c(OC)c1)C2 (stereo not drawn),-1,2,-5,4,52*,.
CN1C(=O)C(CC(=O)O)S/C1=N\N=C\c1ccc(O)cc1O (stereo not drawn),2,1,17,22,-4,.

# From PubChem
